Data: publication PMC4336329 (PLoS ONE, 2015)
Hit rate of the full screen: of about 310,000 compounds, about 14,000 (4.5%) showed an effect of 50% or more. Effects have a minus sign here. The list comes from a sample in which strong results are over-represented; it also holds similar structures and randomly drawn compounds.

The compounds below were run against human ether-à-go-go-related gene (hERG) potassium channel (human, UniProt Q12809) (assay: primary screen, population patch clamp on CHO cells stably expressing hERG; higher = less effect of the substance).
Chain of human ether-à-go-go-related gene (hERG) potassium channel (Q12809 whole entry, looked up): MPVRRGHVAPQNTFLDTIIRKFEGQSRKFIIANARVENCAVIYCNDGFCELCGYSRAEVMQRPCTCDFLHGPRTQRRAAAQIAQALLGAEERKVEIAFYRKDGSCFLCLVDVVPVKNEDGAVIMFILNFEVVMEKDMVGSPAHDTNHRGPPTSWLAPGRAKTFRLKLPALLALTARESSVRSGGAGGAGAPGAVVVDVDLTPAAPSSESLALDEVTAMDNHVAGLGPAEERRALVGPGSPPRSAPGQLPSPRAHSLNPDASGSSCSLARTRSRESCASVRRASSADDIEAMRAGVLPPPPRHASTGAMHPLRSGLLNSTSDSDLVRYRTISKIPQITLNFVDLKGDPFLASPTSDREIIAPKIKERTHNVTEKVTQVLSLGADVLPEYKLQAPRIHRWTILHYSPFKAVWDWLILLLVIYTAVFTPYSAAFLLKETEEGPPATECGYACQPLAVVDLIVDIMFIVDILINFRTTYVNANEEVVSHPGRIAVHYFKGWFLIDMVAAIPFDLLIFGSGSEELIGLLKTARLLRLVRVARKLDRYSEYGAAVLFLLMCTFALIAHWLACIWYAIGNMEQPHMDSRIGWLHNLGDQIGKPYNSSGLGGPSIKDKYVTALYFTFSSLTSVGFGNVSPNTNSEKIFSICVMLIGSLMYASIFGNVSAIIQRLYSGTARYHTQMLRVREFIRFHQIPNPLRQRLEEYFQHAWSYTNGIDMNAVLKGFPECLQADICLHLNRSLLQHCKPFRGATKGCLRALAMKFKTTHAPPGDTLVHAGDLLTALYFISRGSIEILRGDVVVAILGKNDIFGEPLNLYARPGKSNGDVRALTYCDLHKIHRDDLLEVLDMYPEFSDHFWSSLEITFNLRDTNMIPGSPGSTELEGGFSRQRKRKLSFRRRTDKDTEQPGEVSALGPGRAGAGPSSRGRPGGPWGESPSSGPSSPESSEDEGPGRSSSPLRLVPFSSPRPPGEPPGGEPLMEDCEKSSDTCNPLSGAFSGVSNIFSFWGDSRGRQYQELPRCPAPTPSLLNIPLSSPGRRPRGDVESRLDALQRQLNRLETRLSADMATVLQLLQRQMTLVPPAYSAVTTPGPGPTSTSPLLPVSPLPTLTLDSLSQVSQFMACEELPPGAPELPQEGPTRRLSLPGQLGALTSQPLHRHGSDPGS
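Note: peak tail current of the secondary pulse compared with the same well before compound.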

In order of rising “hERG current change (%, negative = inhibition) at 10uM” value:
1. CCCN1CCN(C(=O)c2ccc(-c3ccc([N+](=O)[O-])cc3)o2)CC1  -78.1%
2. CCCCn1c(SCC(=O)N2CCC(C(=O)OCC)CC2)nc2cc(S(N)(=O)=O)ccc21  -70.7%
3. CC1CC(C)CN(C(=O)c2ccc(-c3ccc([N+](=O)[O-])cc3)o2)C1 (stereo not drawn)  -69.1%
4. Cc1ccsc1CN(C(=O)c1ccc([N+](=O)[O-])cc1)C1CCS(=O)(=O)C1 (stereo not drawn)  -60.8%
5. O=C(c1ccc(-c2ccc([N+](=O)[O-])cc2)o1)N1CCCCC1  -58.4%
6. CCOC(=O)C1CCCN(C(=O)c2ccc(-c3ccc([N+](=O)[O-])cc3)o2)C1 (stereo not drawn)  -56.1%
7. Cc1cccc(N(Cc2ccccc2)C(=O)CSC(C)C(=O)Nc2cc(C)on2)c1 (stereo not drawn)  -53%
8. O=C(COc1ccc([N+](=O)[O-])cc1)N(Cc1cccs1)C1CCS(=O)(=O)C1 (stereo not drawn)  -52.3%
9. CCCCn1c(SCc2ncc(-c3ccccc3)o2)nc2cc(S(N)(=O)=O)ccc21  -50.5%
10. CCc1ccc(OCC(=O)N(Cc2cccs2)C2CCS(=O)(=O)C2)cc1 (stereo not drawn)  -47.8%
11. CCCCn1c(SCc2c(C)noc2C)nc2cc(S(N)(=O)=O)ccc21  -43.1%
12. COc1cccc(CN(C(=O)COc2ccccc2[N+](=O)[O-])C2CCS(=O)(=O)C2)c1 (stereo not drawn)  -42%
13. CCCCn1c(SCc2nc3ccccc3s2)nc2cc(S(N)(=O)=O)ccc21  -37.5%
14. CS(=O)(=O)N(CC(=O)NCCSCc1ccccc1Cl)c1ccccc1F  -35.4%
15. Cc1cc(NC(=O)C(C)SCC(=O)OCC(=O)N(Cc2ccccc2)C(C)(C)C)no1 (stereo not drawn)  -35.4%
16. CCCCn1c(SCC(=O)N2CCC(C)CC2)nc2cc(S(N)(=O)=O)ccc21  -30.2%
17. Cc1ccc(C(=O)N(Cc2sccc2C)C2CCS(=O)(=O)C2)cc1 (stereo not drawn)  -28.2%
18. O=C(c1ccc(-c2ccc([N+](=O)[O-])cc2)o1)N1CCN(S(=O)(=O)c2cccs2)CC1  -27.3%
19. O=C(c1ccc(-c2ccc([N+](=O)[O-])cc2)o1)N1CCCCCCC1  -22.7%
20. CCOC(=O)C1CCCN(C(=O)c2ccc(CS(=O)(=O)c3ccc(C)cc3)o2)C1 (stereo not drawn)  -20.4%
21. O=C(c1ccc(-c2ccc([N+](=O)[O-])cc2)o1)N1CCCC(C(F)(F)F)C1 (stereo not drawn)  -17%
22. CCOC(=O)C1CCCN(C(=O)c2ccc([N+](=O)[O-])cc2)C1 (stereo not drawn)  -14.4%
23. Cc1ccc(N2CC(C(=O)NCc3n[nH]c(=O)c4ccccc34)CC2=O)cc1C (stereo not drawn)  -13.5%
24. Cc1cc(NC(=O)C(C)SCC(=O)OCC(=O)N(C)c2ccccc2)no1 (stereo not drawn)  -7%
25. CCN(C(=O)COc1ccccc1[N+](=O)[O-])C1CCS(=O)(=O)C1 (stereo not drawn)  0.104%
26. O=C(O)c1cccc(CSc2nc(-c3ccccc3)cc(C(F)(F)F)n2)c1  0.347%
27. COc1ccccc1N1CCN(c2ccc([N+](=O)[O-])cn2)CC1  0.823%
28. O=C(CSc1ncnc2ccccc12)NCC(=O)c1ccccc1  1.57%
29. O=C1NC(c2ccc(-c3ccccc3[N+](=O)[O-])o2)C(C(=O)c2ccc(Cl)cc2)C(O)(C(F)(F)F)N1 (stereo not drawn)  2.13%
30. Cc1ccsc1CN(C(=O)c1ccccc1)C1CCS(=O)(=O)C1 (stereo not drawn)  2.16%
31. CCOC(=O)CNC(=O)CSc1nnc(NC(=O)c2ccc3c(c2)OCO3)s1  3.8%
32. Cc1ccc(OCC(=O)N(Cc2cccs2)C2CCS(=O)(=O)C2)cc1C (stereo not drawn)  4.21%
33. CC1CCN(C(=O)c2ccc([N+](=O)[O-])o2)CC1  4.53%
34. O=C(Nc1ccccc1)c1c(O)[nH]c(=O)[nH]c1=O  8.67%
35. Cc1cc(NS(C)(=O)=O)c(=O)n(Cc2c(F)cccc2Cl)c1  8.86%
36. CC1C/C(=N\NC(=S)NC(C)C)CC(C)(C)C1 (stereo not drawn)  9.06%
37. CCCCn1c(SCC(=O)N2CCCC2)nc2cc(S(N)(=O)=O)ccc21  9.3%
38. CCC(CC)NC(=O)c1nn(Cc2ccccc2)c(=O)c2ccccc12  10.9%
39. COc1ccc(-c2cc(C(=O)Nc3cc(C)on3)no2)cc1  19.9%
40. CC1=NN(C(N)=S)C(=O)C1N=Nc1ccccc1Cl (stereo not drawn)  20.2%
41. Cc1ccccc1N1CCN(C(=S)c2ccc(-c3ccc([N+](=O)[O-])cc3)o2)CC1  20.2%
42. CC1CCCN(C(=O)c2ccc([N+](=O)[O-])o2)C1 (stereo not drawn)  21.6%
